For eleven molecules, optomotor response results are on record in the supplement of paper PMC9023506.

Counter-ions that a name gives are not always drawn.

The test relates to Danio rerio larvae (5 dpf). Kind of test: optomotor response to fast red moving lines, difference vs DMSO (percentage points (treated minus DMSO)); higher = more of the behaviour than the DMSO vehicle control. The note with it: 10 µM; exposure time: 3 h pre-incubation + 3 h imaging. The protocol:
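5-dpf wild-type zebrafish larvae were imaged in 96-well plates. They were treated with 190 Tocris FDA-approved drugs at 10 µM (1 µl/ml DMSO) for 3 h before and 3 h during imaging at 28.5 °C, 48 larvae per drug. Automated image analysis gave % time moving and optomotor responses. Values are drug group mean minus DMSO vehicle mean (n=844), in percentage points, for 10 behaviours.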
Turning to `N[C@@H]1C[C@H]1c1ccccc1` [Tranylcypromine hydrochloride], the optomotor response stood at 11.9.

`CCN(C)C(=O)Oc1cccc([C@H](C)N(C)C)c1` [Rivastigmine tartrate]: the optomotor response was -8.58.

For the molecule `C=C1C[C@@H]2[C@H](CC[C@]3(C)C(=O)CC[C@@H]23)[C@@]2(C)C=CC(=O)C=C12` [Exemestane], the optomotor response came out at 5.64.

With `CC(C)C[C@H]1C(=O)N2CCC[C@H]2[C@]2(O)O[C@](NC(=O)[C@@H]3C=C4c5cccc6[nH]c(Br)c(c56)C[C@H]4N(C)C3)(C(C)C)C(=O)N12` [Bromocriptine mesylate], the optomotor response is -41.6.

For the molecule `COc1cc2c(cc1OC)C1CC(=O)C(CC(C)C)CN1CC2` (stereo unspecified) [Tetrabenazine], the optomotor response was -22.5.

In the case of `COc1ccc(C(CN(C)C)C2(O)CCCCC2)cc1` (stereo unspecified) [Venlafaxine hydrochloride], the optomotor response came out at 7.81.

For `CC[C@@H](C(N)=O)N1CCCC1=O` [Levetiracetam], the optomotor response was -4.73.

For the molecule `CN1C[C@H](C(=O)N[C@]2(C)O[C@@]3(O)[C@@H]4CCCN4C(=O)[C@H](Cc4ccccc4)N3C2=O)C[C@@H]2c3cccc4[nH]cc(c34)C[C@H]21` [Dihydroergotamine mesylate], the optomotor response worked out at 2.2.

Take `CC(O)(CS(=O)(=O)c1ccc(F)cc1)C(=O)Nc1ccc(C#N)c(C(F)(F)F)c1` (stereo unspecified) [Bicalutamide]: the optomotor response is -2.63.

As to `C=CCN1C[C@H](C(=O)N(CCCN(C)C)C(=O)NCC)C[C@@H]2c3cccc4[nH]cc(c34)C[C@H]21` [Cabergoline], the optomotor response was -23.2.

`O=c1[nH]c2ccccc2n1C1CCN(CCCC(c2ccc(F)cc2)c2ccc(F)cc2)CC1` [Pimozide]: the optomotor response is -34.3.
